Screens (PubChem)
RXFP1 antag: blocks the human relaxin receptor RXFP1; activity change, negative = inhibition, % at 57.5 µM; hit rate 0.59% among 350,000; HEK293-RXFP1, relaxin-stimulated cAMP HTRF, 30 min; stronger effect = lower value; AID 1259400; Q9HBX9;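 active = activity change of -60% or lower, but not beyond a set lower limit; inconclusive = change between -60% and -40%, or beyond the set limit; inactive = change above -40%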; also: % is scaled to controls: 0 for no effect and ±100 for the full control effect
GRP78 ERSR act: ER stress response induction in glioma | U87-MG GRP78 promoter luciferase reporter, 16 h | Potency, µM, inactives show at the highest dose activation, usual class: activators | hit rate 0.02% among 420,000 | AID 602332; also: potency is read from the fitted curve at half-maximal effect; series mostly up to about 76 µM; % of control where 0% means no effect; nearly all actives have a fitted effect of over 35% in size
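Stably transfected U87-MG human glioma cells carrying a GRP78-based luminescent sensor were seeded at 1000 cells/well, pin-dosed with compounds and incubated 16 h. Luciferase reagent was then added, and end-point luminescence was read after 10 min at room temperature.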
PTHR1 agonist: activates the human parathyroid hormone receptor PTHR1 | Q03431 | HEK293 GP2 PTHR1 cells, GloSensor cAMP luminescence, 1 h | Potency, µM (series often up to 115 µM), for inactives: at the top dose activation, usual class: activators | hit rate 0.075% among 410,000; also: potency is read from the fitted curve at half-maximal effect; nearly all actives have a fitted effect of over 55% in size
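HEK-293-derived GP2 cells expressing PTHR1 and a GloSensor cAMP reporter, 3,000/well, plated overnight, given luciferin plus IBMX (each 0.5 mM as added) for 1 h at 37 °C, then compound for 1 h at 37 °C. Luminescence was read after 15 min at room temperature.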
RXFP1 ag: agonists of human relaxin receptor RXFP1; HEK293T-RXFP1 cAMP TR-FRET, 30 min; response scale: percent of porcine relaxin response, buffer zero; Potency, µM (titrated, usually from 57.5 µM), without a hit: at the top dose activation, actives largely listed as activators; hit rate 0.3% among 370,000; AID 2676; also: potency is read from the fitted curve at half-maximal effect; % is scaled to controls: 0 for no effect and ±100 for the full control effect; nearly all actives have a fitted effect of over 60% in size
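Agonist response is measured as cAMP accumulation in an RXFP1-transfected HEK293T line under PDE4 inhibition. Values are scaled between buffer-only and 29 nM porcine relaxin, and EC50s come from standard Hill equation fits.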
KCNH2 3.1 inh: KCNH2 3.1 (human) potassium channel inhibition; U2OS KCNH2 3.1, thallium flux FluxOr; stronger effect = lower value; activity change, % (tested at about 1.8 µM); hit rate 0.95% among 340,000;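 active = maximum activity change below -70%; inconclusive = maximum activity change from -70% to -50%; inactive = maximum activity change above -50%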;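 also: thallium influx rate constant from kinetic fluorescence after stimulation buffer; % is scaled to controls: 0 for no effect and ±100 for the full control effect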
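Kinetic fluorescence (2 min after stimulation buffer) measures Tl+ influx through KCNH2 3.1 expressed by viral transduction in U2OS cells; the rate constant is normalized against DMSO controls serving as positive and negative references.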
hERG WT inh: blocks the wildtype human KCNH2 potassium channel; activity change, % at 1.84 µM; hit rate 0.37% among 340,000; U2OS, BacMam KCNH2, thallium flux FluxOr; stronger effect = lower value;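 active = maximum activity change below -70%; inconclusive = maximum activity change between -70% and -50%; inactive = maximum activity change above -50%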; also: % is scaled to controls: 0 for no effect and ±100 for the full control effect
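U2OS cells transduced with wild-type KCNH2 virus are loaded with FluxOr dye for 45 min, and thallium flux is measured in kinetic reads before and after stimulation buffer. Rate constants are normalized to DMSO controls.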
Starred values were filed as active, the others as inactive; i = inactive; ? = inconclusive; / = not tested or not shown; ! = a repeat was not active; [ ] = remark or other dose. Compounds with a hit are over-represented: about 1.4% of the library has one in this group of screens. Unless noted, calls follow the shape of the dose curve; as a rule, active = well fitted curve in the direction sought with a large enough effect; inconclusive = small, poorly fitted or top-dose-only effect, or another doubt; inactive = no such curve, though single readings can be large; an effect the other way counts as inactive or inconclusive.

SMILES	RXFP1 antag	GRP78 ERSR act	PTHR1 agonist	RXFP1 ag	KCNH2 3.1 inh	hERG WT inh
Cc1c(C(=O)NNc2cc(=O)n(C)c(=O)n2C)cccc1[N+](=O)[O-]	25	-3%	-23%	14µM*	7	-2
Cc1ccc(-c2cc3nc(NCCOc4ccccc4Cl)n(C)c(=O)c3s2)cc1	/	-1%	-4%	/	/	/
Cc1cccc(OCCCn2c(CCNC(=O)C(C)(C)C)nc3ccccc32)c1	-4	1%	-30%	-2%	/	/
COc1ccc(N2CCN(C(=O)CN(c3cccc(Br)c3)S(C)(=O)=O)CC2)cc1	-17	-3%	-10%[57.5 µM]	0%	10	2
CCCCCn1c(=O)[nH]c2cc(C(=O)NCCCN(CC)CC)ccc2c1=O	-3	-7%	i	0%	-84*	5
Cc1cccc(N=C2NC(=O)/C(=C/C=C/c3ccco3)S2)c1C	-77*	0%	i	1%	2	-6
C[C@@H]1CCCCCCCCC(=O)OCCN(C(=O)OC(C)(C)C)[C@H](C)CCCCCCCCC(=O)OCCN1C(=O)OC(C)(C)C	/	-5%	0%	/	-5	-1
CCOC(=O)c1c(NC(=O)CSc2nc(C)cc(C)c2C#N)sc(C(C)=O)c1C	-9	1%	-1%	18µM*	4	1
O=C(CCCNC(=O)/C(=C/c1ccc(Br)cc1)NC(=O)c1ccccc1)OCc1ccccc1	-10	-5%	i	1%	-113*	0
CCN1CCc2nc3ccccc3c(C(=O)Nc3ccc(F)cc3)c2C1	-8	-5%	i	0%	-83*	?
CS(=O)(=O)c1ccccc1-c1nnc(NC(=O)c2cccc(N3C(=O)CCC3=O)c2)o1	-76*	1%	-8%	0%	10	3
CCn1nnc(NC(=O)c2ccc(Br)o2)n1	-16	3%	i	-1%	-3	-15
CN(C)c1ccc(-c2nc3cc(N)ccc3o2)cc1	19	-13%	-37%	28µM*	-4	-2
Cc1ccc(CNC(=O)c2nnn(-c3cccc(C)c3)c2N)cc1	-13	2%	-11%	-3%	-108*	25
Cc1ccc(Cl)cc1N1CCN(C(=O)c2cccn2-c2nnc(N3CCCC3)s2)CC1	-83*	-7%	-22%	-4%	/	/
CCCN1C(=O)/C(=C/c2ccncc2)SC1=S	1	-1%	-8%	0%	-9	-5
c1cncc(-c2nnc(C3CCCCC3)o2)c1	10	1%	i	4%	-80*	-2
O=C(CSc1ncnc2ccccc12)Nc1cc(S(=O)(=O)N2CCCCC2)ccc1Cl	1	-1%	-16%	16µM*	-3	6
Cc1ccc(C)c(CNc2ccc(S(=O)(=O)N3CCCCC3)cc2)c1	0	-3%	-33%	0%	-100*	-155*
Cc1cc(N2CCOCC2)nc2ccc(NC(=S)N3CCN(c4ccccc4)CC3)cc12	0	9%	i	6%	17	0
CCN1C(=O)C(CC(=O)Nc2ccc(OC)cc2)N(CCc2ccc(F)cc2)C1=S (stereo unspecified)	-18	-5%	-36%	-1%	13	-13
COC(=O)C(C)(C)ONC(=O)Nc1ccccc1Br	/	1%	-20%	1%	4	5
CCCCCCOc1ccc(C2C(=O)N(C3CCCCC3)CC(=O)N2C2CCCCC2)cc1 (stereo unspecified)	-18	-2%	-20%	-1%	/	/
Cc1c(OC(C)C(=O)NCCCN2CCOCC2)ccc2c3c(c(=O)oc12)CCC3 (stereo unspecified)	5	-1%	-18%	3%	3	-15
CCC1=C(OC(=O)N(CC)CC)N2C(=O)OC(=NCCc3c[nH]c4ccccc34)[C@]2(Cc2ccccc2)[C@H]2C1=CC[C@H]1C(=O)N(CC(=O)OC)C(=O)[C@H]12	/	-4%	-23%	0%	3	-8
Cc1ccc(N2C(=O)c3ccc(C(=O)N4CCN(Cc5ccccc5)CC4)cc3C2=O)cc1	-2	-8%	-25%	4%	-202*	-145*
